± gives the standard deviation of the averaged measurements.

Here are results for 9 molecules from the supplement of paper PMC6522484.

The subject of assay [1] is DLD1. Description: cell viability (CellTiter-Glo) relative to plate median (fraction of plate median); higher = more viable cells. The settings on record: 10 µM, treatment time 24 h. In short, it runs like this: (§1)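 Colorectal cancer cell lines carrying stably transduced lentiviral TCF/Wnt firefly luciferase reporters (7TFP or TCF4/Wnt) were plated in 384-well plates and treated 24 h later with kinase inhibitor library compounds at a final 10 µM for 24 h. Firefly luciferase or CellTiterGlo luminescence was read on parallel plates with a Tecan F500 reader. Signals were normalised per well to the plate median in webcellHTS2 (additive, no log transformation), and values are the mean of two independent replicates.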

Assay [2] deals with HCT116. The assay is described as above. The settings on record: 10 µM; treatment time 24 h; reporter: TCF4/Wnt. The essentials: as §1
Assay [3] deals with SW480. Described as above. The settings on record: 10 µM; treatment time 24 h; reporter: 7TFP. In short, it runs like this: as §1
Assay [4] concerns DLD1. The experiment in a line: TCF/Wnt firefly luciferase reporter signal relative to plate median (fraction of plate median); higher = higher Wnt reporter signal. The settings on record: 10 µM, treatment time 24 h. In short, it runs like this:
as §1

In assay [5] the test system is HCT116. The description is as above. To be noted: 10 µM; treatment time 24 h; reporter: TCF4/Wnt. In short, it runs like this:
as §1

For assay [6], the system named is SW480. Described as above. To be noted: 10 µM; treatment time 24 h; reporter: 7TFP. The essentials:
as §1

The subject of assay [7] is DLD1. The experiment in a line: cell viability (CellTiter-Glo) relative to plate median (fraction of plate median); higher = more viable cells. The settings on record: 5 µM; treatment time 24 h; reporter: 7TFP. In short, it runs like this: (§2)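 Each entry is a luminescence signal normalised to the plate median, averaged over independent replicates. The replicate count was two, and the cells were colorectal cancer lines with stable lentiviral TCF/Wnt firefly luciferase reporters exposed to library compounds at a final 5 µM for 24 h. Firefly luciferase and CellTiterGlo were measured on parallel plates.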

The subject of assay [8] is HCT116. Described as above. To be noted: 5 µM; treatment time 24 h; reporter: TCF4/Wnt. The essentials: as §2
In assay [9] the test system is SW480. The description is as above. The settings on record: 5 µM; treatment time 24 h; reporter: 7TFP. In short, it runs like this: as §2
The subject of assay [10] is DLD1. The experiment in a line: TCF/Wnt firefly luciferase reporter signal relative to plate median (fraction of plate median); higher = higher Wnt reporter signal. The settings on record: 5 µM; treatment time 24 h; reporter: 7TFP. The essentials: as §2
For orientation: Reporter assays use an easily measured gene product as a stand-in for the process of interest.

Assay [11] deals with SW480. The assay is described as above. The settings on record: 5 µM; treatment time 24 h; reporter: 7TFP. The essentials:
as §2

As to `CNC(=O)c1ccccc1Nc1nc(Nc2ccc(N3CCOCC3)cc2OC)ncc1Cl`, the cell viability in the assay with DLD1 [1] (reporter: 7TFP) was 0.8225 ± 0.00071; in the assay on DLD1 [1] (reporter: TCF4/Wnt), 0.933 ± 0.069; in the assay with HCT116 [2] it was 0.895 ± 0.049; in the assay with SW480 [3], 1.02 ± 0.073. For the same molecule, the “TCF/Wnt firefly luciferase reporter signal” value was determined as 0.638 ± 0.0099 in the assay with DLD1 [4] (reporter: 7TFP), 0.823 ± 0.17 in the assay with DLD1 [4] (reporter: TCF4/Wnt), 1.22 ± 0.28 in the assay on HCT116 [5] and 1.08 ± 0.014 in the assay on SW480 [6].
Turning to `CN1CCN(c2cccc(Nc3nc4c(-c5ccc(S(C)(=O)=O)cc5)cccn4n3)c2)CC1`, the cell viability stood at 0.927 ± 0.013 with DLD1 [1] (reporter: 7TFP), 0.896 ± 0.042 in the assay on DLD1 [1] (reporter: TCF4/Wnt), 0.871 ± 0.031 with HCT116 [2] and 1.055 ± 0.0071 in the assay on SW480 [3]. Besides, the “TCF/Wnt firefly luciferase reporter signal” value with DLD1 [4] (reporter: 7TFP) came to 0.96 ± 0.1; in the assay with DLD1 [4] (reporter: TCF4/Wnt), 1.03 ± 0.057; in the assay with HCT116 [5] it was 1.32 ± 0.7; with SW480 [6], 1.34 ± 0.56.
With `N#CC1(c2ccc(NC(=O)c3cccnc3NCc3ccncc3)cc2)CCCC1` [Apatinib (YN968D1)], the cell viability was determined as 1.14 ± 0.042 in the assay on DLD1 [1] (reporter: 7TFP), 1.025 ± 0.0071 with DLD1 [1] (reporter: TCF4/Wnt), 1.22 ± 0.035 with HCT116 [2] and 0.912 ± 0.0092 in the assay with SW480 [3]. The “TCF/Wnt firefly luciferase reporter signal” value in the assay with DLD1 [4] (reporter: 7TFP) came to 0.975 ± 0.064; in the assay with DLD1 [4] (reporter: TCF4/Wnt), 1.095 ± 0.0071; in the assay with HCT116 [5] it was 0.727 ± 0.39; in the assay on SW480 [6], 0.761 ± 0.32.
As to `COc1ccc(-c2ccc3c(N4CCOC[C@@H]4C)nc(N4CCOC[C@@H]4C)nc3n2)cc1CO`, the cell viability amounted to 0.94 ± 0.14 in the assay on DLD1 [1] (reporter: 7TFP), 0.921 ± 0.033 in the assay on DLD1 [1] (reporter: TCF4/Wnt), 0.823 ± 0.12 in the assay with HCT116 [2] and 1.17 ± 0.099 with SW480 [3]. The “TCF/Wnt firefly luciferase reporter signal” value with DLD1 [4] (reporter: 7TFP) worked out at 0.34 ± 0.042; with DLD1 [4] (reporter: TCF4/Wnt), 0.4795 ± 0.0021; with HCT116 [5] it was 0.567 ± 0.08; in the assay with SW480 [6], 0.829 ± 0.035.
`C#Cc1cccc(Nc2ncnc3cc(OCCOC)c(OCCO)cc23)c1` [OSI-420 (Desmethyl Erlotinib)]: the cell viability with DLD1 [1] (reporter: 7TFP) was found to be 0.993 ± 0.038; in the assay with DLD1 [1] (reporter: TCF4/Wnt), 0.954 ± 0.011; in the assay on HCT116 [2], 1.075 ± 0.0071; in the assay with SW480 [3] it was 0.987 ± 0.047. Besides, the “TCF/Wnt firefly luciferase reporter signal” value in the assay on DLD1 [4] (reporter: 7TFP) turned out to be 0.826 ± 0.023; in the assay on DLD1 [4] (reporter: TCF4/Wnt), 0.927 ± 0.12; in the assay on HCT116 [5], 0.465 ± 0.3; with SW480 [6] it was 0.668 ± 0.39.
As to `Nc1ncnc2c1c(-c1cccc(OCc3ccccc3)c1)cn2C1CC(CN2CCCC2)C1` (centres undefined), the cell viability was found to be 0.77 ± 0.15 in the assay with DLD1 [1] (reporter: 7TFP), 0.809 ± 0.088 in the assay on DLD1 [1] (reporter: TCF4/Wnt), 0.67 ± 0.095 in the assay with HCT116 [2] and 0.952 ± 0.15 in the assay with SW480 [3]. Further, the “TCF/Wnt firefly luciferase reporter signal” value in the assay with DLD1 [4] (reporter: 7TFP) is 0.627 ± 0.15; in the assay on DLD1 [4] (reporter: TCF4/Wnt), 0.755 ± 0.047; in the assay with HCT116 [5] it was 0.75 ± 0.29; with SW480 [6], 0.895 ± 0.33.
For `Cc1[nH]c(/C=C2\C(=O)Nc3ccc(S(=O)(=O)N(C)c4cccc(Cl)c4)cc32)c(C)c1C(=O)N1CCN(C)CC1`, the cell viability was found to be 1.13 with DLD1 [1] (reporter: 7TFP), 1.04 ± 0.066 in the assay with DLD1 [1] (reporter: TCF4/Wnt), 1.09 ± 0.13 with HCT116 [2] and 1.06 ± 0.11 with SW480 [3]. Also, the “TCF/Wnt firefly luciferase reporter signal” value with DLD1 [4] (reporter: 7TFP) came to 0.858 ± 0.37; with DLD1 [4] (reporter: TCF4/Wnt) it was 0.954 ± 0.14; with HCT116 [5], 0.756 ± 0.098; in the assay on SW480 [6] it was 0.964 ± 0.065.
Take `O=C(NOCC1CC1)c1ccc(F)c(F)c1Nc1ccc(I)cc1Cl`: the cell viability in the assay on DLD1 [1] (reporter: 7TFP) is 1.19 ± 0.028; in the assay with DLD1 [1] (reporter: TCF4/Wnt), 1.065 ± 0.0071; in the assay on HCT116 [2], 1.11 ± 0.028; with SW480 [3], 1.1 ± 0.11. Also, the “TCF/Wnt firefly luciferase reporter signal” value was found to be 1.2 ± 0.042 with DLD1 [4] (reporter: 7TFP), 1.04 ± 0.23 in the assay with DLD1 [4] (reporter: TCF4/Wnt), 0.9945 ± 0.0078 in the assay on HCT116 [5] and 1.16 ± 0.32 with SW480 [6].
`CCC/C=C1\OC(=O)C2=C1CCC=C2`: the cell viability is 0.992 ± 0.083 in the assay on DLD1 [7], 0.973 ± 0.0028 with HCT116 [8] and 0.9545 ± 0.00071 in the assay with SW480 [9]. The “TCF/Wnt firefly luciferase reporter signal” value with DLD1 [10] is 0.948 ± 0.1; in the assay on SW480 [11], 0.967 ± 0.061.
